test: changes in parasitized red cell lysis, either direction – P. falciparum Indochina, OD700, 3 h, PSAC antagonist project, primary screen (AID 1156); details: P. falciparum-infected erythrocytes, osmotic lysis, higher = more signal, called active from +8 up or from −8 down

z-score, inactive:
Cc1cc(C)c(-c2cc([C@H](C)ON=C[C@@H](C)[C@H](OCc3ccccc3)C(C)C)on2)c(C)c1 -0.831, CC(CCN1CCCCc2nc(C)c(C)cc21)=NO[C@H](C)c1cn([C@@H]2COC[C@H]2O)nn1 0.116, COC(=O)[C@H](C)NC(=O)CCC1CC(OC(=O)NCc2ccc3c(c2)OCO3)CC2(CCCC(COC(=O)NCc3ccccc3)O2)O1 (stereo partly specified) 0.049, CC(=O)OC[C@H]1O[C@H](C#CCC2CCCCC2)C=C[C@@H]1OC(C)=O 0.0473, CN1CCc2nc(-c3ccccc3)c(-c3ccccc3)cc2C1 0.406, CO[C@H]1COC(=O)CCC[C@H](C)[C@H](OC)COC(=O)CC=C[C@@H]1C 0.232, COCOc1ccc(Br)cc1C(=O)C=Cc1ccc2c(c1)OCO2 0.365, CCN1C(=O)[C@H]2[C@H]3[C@H](O)[C@H](O)CC(=NO[C@@H](C)c4cc(-c5c(C)cc(C)cc5C)no4)[C@@H]3CC[C@H]2C1=O 0.504, C[C@@H](c1ccccc1)N1C(=O)[C@H]2[C@H]3[C@H](O)[C@H](O)CC(=NNC(=O)OCc4ccccc4)[C@@H]3CC[C@H]2C1=O -0.694, CO[C@H]1COC(=O)CCC[C@H](C)[C@@H](OC)COC(=O)CC=C[C@@H]1C -0.315, CO[C@H]1COC(=O)CC=C[C@H](C)[C@H](OC)COC(=O)[C@@H](C)NC(=O)CC=C[C@@H]1C -0.14, CC(CCN1CCCc2nc(C)c(C)cc21)=NOC[C@@H](C)[C@H](OCc1ccccc1)C(C)C -0.167, COc1ccc(COC(=O)NN=C2C[C@@H](O)[C@@H](O)[C@@H]3[C@@H]4C(=O)N([C@@H](C)c5ccccc5)C(=O)[C@@H]4CC[C@H]23)cc1 -0.0805, C=C(C)C(=O)OC[C@H]1CN2[C@@H](CC[C@@H](C)[C@@H]2c2ccc(Br)cc2)C(=O)O1 -0.691, O=C1[C@H]2[C@H]3[C@H](O)[C@H](O)CC(=NOC[C@@H](O)COCc4ccco4)[C@@H]3CC[C@H]2C(=O)N1Cc1ccc2c(c1)OCO2 0.826, O=C(NN=C1C[C@@H](O)[C@@H](O)[C@@H]2[C@@H]3C(=O)N(c4ccc(F)cc4F)C(=O)[C@@H]3CC[C@H]12)OCc1ccccc1 0.497, CC(=O)OC[C@H]1O[C@H](CC=NOC[C@@H](O)COCc2ccco2)C=C[C@@H]1OC(C)=O 0.482, CCN1C(C)=C(C(=O)OC)[C@@H](c2ccccc2)N2C(=O)[C@](O)(C(=O)OC)CC(C(C)=O)=C12 0.62, CC(C)CON=C1C[C@@H](O)[C@@H](O)[C@@H]2[C@@H]3C(=O)N([C@@H](C)c4ccccc4)C(=O)[C@@H]3CC[C@@H]12 0.181, COC(=O)CC=C1c2ccccc2[C@H](OC)[C@H]1C -0.0239, CC(=O)OC[C@H]1O[C@H](CC=NOC[C@@H](O)[C@H]2O[C@@H]3OC(C)(C)O[C@@H]3[C@H]2O)C=C[C@@H]1OC(C)=O 0.0662, C#CCCCON=C1C[C@@H](O)[C@@H](O)[C@@H]2[C@@H]3C(=O)N(C[C@@H]4CCCO4)C(=O)[C@@H]3CC[C@H]12 -0.0365, CCN1C(=O)[C@H]2[C@H]3[C@H](O)[C@H](O)CC(=NNC(=O)OCc4ccccc4)[C@H]3CC[C@H]2C1=O 0.364, C[C@@H]1CC[C@H]2C(=O)OC(Cc3ccccc3)CN2[C@H]1c1ccc(Br)cc1 (stereo partly specified) -0.23, CC(C)=NOC(C)CN1CCCCc2nc(C)c(C)cc21 (stereo unspecified) -0.565, COC(=O)[C@@H]1CC[C@H](C)[C@@H](c2ccc(C)cc2)N1C(=O)c1ccc(C=NOC[C@@H](O)[C@H]2O[C@@H]3OC(C)(C)O[C@@H]3[C@H]2O)cc1 0.107, CCOC(=O)[C@H](Cc1ccccc1)NC(=O)CCC1CC(OC(=O)NCc2cccc3ccccc23)CC2(CCCC(COC(=O)NCCc3ccccc3OC)O2)O1 (stereo partly specified) -0.602, CON=C[C@@H](OC)[C@H](C)C=CCC(=O)OC -0.779, O=C(NCCC[N+]1=CC=NC1c1ccccc1)N1CCCc2nc(-c3ccc(Br)cc3)ccc21 (stereo unspecified) 1.5, COc1cccc([C@H](O)Cn2cc(-c3ccc(CON=C(C)C)cc3)nn2)c1 0.99, C=CC[C@@H]1C=C[C@H](Oc2ccc(C)cc2)[C@@H](COC(=O)NCc2cccc3ccccc23)O1 -0.508, COC(=O)[C@H](C)NC(=O)CCC1CC(OC(=O)NCCc2ccc(F)cc2)CC2(CCCC(COC(=O)NCCOc3ccccc3)O2)O1 (stereo partly specified) 0.189, CO[C@@H](C(C)C)[C@@H](C)C1OC(=O)CC1O (stereo partly specified) -0.566, CO[C@@H]1C=CCC(=O)N[C@@H](C)C(=O)OC[C@@H](NS(=O)(=O)c2ccc(C)cc2)[C@H](C)C=CCC(=O)OC[C@H]1C -0.802, O=C1[C@H]2[C@H]3[C@H](O)[C@H](O)CC(=NO[C@@H]4O[C@H](CO)[C@@H](O)[C@H](O)[C@H]4O)[C@@H]3CC[C@H]2C(=O)N1C1CCCCC1 1.04, CCOC(=O)[C@H](CC(C)C)NC(=O)CCC1CC(OC(=O)NCc2ccc3c(c2)OCO3)CC2(CCCC(COC(=O)NCCOc3ccccc3)O2)O1 (stereo partly specified) -0.118
